Measurements published in PubChem BioAssay AID1159580 (chemical genetic matrix, 2015).
The whole screen tested about 5,500 compounds, of which about 2,000 (36%) were called active. Roughly 18% stayed inconclusive and do not appear here. Cut-off read from the data, not from the text of the source: active = normalized growth mostly below about 0.91 (no sharp cut-off); inconclusive = no clear call, values can overlap the other calls; inactive = mostly above about 0.92. Some of the results follow.

Experiment: chemical genetic growth profiling, strain panel (AID 1159580);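 note: tested at 20 µM; growth read once vehicle control cultures reached saturation at 30 °C; 1 = growth at the plate median or of vehicle wells; lower values mean less growth of the strain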
Details: S. cerevisiae deletion strains, growth OD
[1] = locus YHR030C, strain SLT2, stronger effect = lower value
[2] = locus YJL187C, strain SWE1, stronger effect = lower value

Measured: normalized growth

Nc1ccc([As](=O)(O)O)cc1
inactive: locus YAL021C, strain ccr4, stronger effect = lower value 1 | locus YAL026C, strain drs2, stronger effect = lower value 1.02 | locus YAL030W, strain snc1, stronger effect = lower value 1 | locus YBL061C, strain skt5, stronger effect = lower value 1.01 | locus YBR009C, strain hhf1, stronger effect = lower value 1.02 | locus YBR023C, strain chs3, stronger effect = lower value 1.02 | locus YBR171W, strain sec66, stronger effect = lower value 0.997 | locus YBR231C, strain swc5, stronger effect = lower value 1.01 | locus YBR279W, strain paf1, stronger effect = lower value 1 | locus YCL011C, strain gbp2, stronger effect = lower value 1 | locus YCL016C, strain dcc1, stronger effect = lower value 1.01 | locus YCL061C, strain MRC1, stronger effect = lower value 1 | locus YCL069W, strain vba3, stronger effect = lower value 1.01 | locus YCR088W, strain abp1, stronger effect = lower value 1.01 | locus YDL005C, strain med2, stronger effect = lower value 0.996 | locus YDL040C, strain nat1, stronger effect = lower value 1.01 | locus YDR001C, strain nth1, stronger effect = lower value 0.992 | locus YDR069C, strain doa4, stronger effect = lower value 1.01 | locus YDR137W, strain rgp1, stronger effect = lower value 0.994 | locus YDR159W, strain sac3, stronger effect = lower value 1.02 | locus YDR195W, strain ref2 0.993 | locus YDR297W, strain sur2, stronger effect = lower value 0.999 | locus YDR334W, strain swr1, stronger effect = lower value 1.01 | locus YDR335W, strain msn5, stronger effect = lower value 0.995 | locus YDR392W, strain spt3, stronger effect = lower value 1.01 | locus YEL003W, strain gim4, stronger effect = lower value 0.996 | locus YEL037C, strain rad23, stronger effect = lower value 0.997 | locus YEL061C, strain CIN8 (second series), stronger effect = lower value 0.997 | locus YER015W, strain faa2, stronger effect = lower value 0.999 | locus YER016W, strain bim1, stronger effect = lower value 1 | locus YER111C, strain swi4, stronger effect = lower value 1 | locus YER155C, strain BEM2 (second series), stronger effect = lower value 1.03 | locus YFR010W, strain ubp6, stronger effect = lower value 1 | locus YGL167C, strain pmr1, stronger effect = lower value 0.997 | locus YGL173C, strain kem1, stronger effect = lower value 1.01 | locus YGL227W, strain vid30, stronger effect = lower value 0.998 | locus YGL240W, strain doc1, stronger effect = lower value 1.01 | locus YGL253W, strain hxk2, stronger effect = lower value 1 | locus YHR013C, strain ard1, stronger effect = lower value 1.03 | locus YHR027C, strain rpn1, stronger effect = lower value 1 | [1] 1 | locus YHR079C, strain IRE1, stronger effect = lower value 0.984 | locus YHR142W, strain chs7, stronger effect = lower value 1.02 | locus YJL092W, strain hpr5, stronger effect = lower value 1.01 | locus YJL095W, strain BCK1 (second series), stronger effect = lower value 1 | locus YJL095W, strain BCK1, stronger effect = lower value 0.971 | locus YJL115W, strain asf1, stronger effect = lower value 1.01 | locus YJL129C, strain trk1, stronger effect = lower value 1 | locus YJL154C, strain vps35, stronger effect = lower value 1 | locus YJL164C, strain tpk1, stronger effect = lower value 1.01 | locus YJL166W, strain qcr8, stronger effect = lower value 0.998 | [2] 1 | locus YJR066W, strain TOR1, stronger effect = lower value 0.966 | locus YKL160W, strain elf1, stronger effect = lower value 1 | locus YKR026C, strain gcn3, stronger effect = lower value 0.997 | locus YKR091W, strain srl3, stronger effect = lower value 1.01 | locus YLL001W, strain dnm1, stronger effect = lower value 1.01 | locus YLL026W, stronger effect = lower value 1.01 | locus YLL041C, strain sdh2, stronger effect = lower value 1.01 | locus YLR027C, strain aat2, stronger effect = lower value 1 | locus YLR113W, strain HOG1, stronger effect = lower value 0.965 | locus YLR221C, strain rsa3, stronger effect = lower value 1.01 | locus YLR258W, strain gsy2, stronger effect = lower value 1.01 | locus YLR262C, strain YPT6 (second series), stronger effect = lower value 1 | locus YLR320W, strain mms22, stronger effect = lower value 0.999 | locus YLR342W, strain FKS1, stronger effect = lower value 1.01 | locus YLR357W, strain rsc2, stronger effect = lower value 1.01 | locus YLR370C, strain arc18, stronger effect = lower value 1 | locus YLR384C, strain iki3, stronger effect = lower value 1 | locus YML120C, strain ndi1, stronger effect = lower value 0.997 | locus YMR058W, strain fet3, stronger effect = lower value 1 | locus YMR125W, strain sto1, stronger effect = lower value 1 | locus YMR129W, stronger effect = lower value 1 | locus YMR205C, strain PFK2, stronger effect = lower value 1.04 | locus YMR231W, strain pep5, stronger effect = lower value 1 | locus YNL071W, strain lat1, stronger effect = lower value 1 | locus YNL183C, strain NPR1, stronger effect = lower value 0.968 | locus YNL209W, strain ssb2, stronger effect = lower value 0.999 | locus YNL248C, strain rpa49, stronger effect = lower value 0.992 | locus YNL322C, strain KRE1 (second series), stronger effect = lower value 1.01 | locus YNR049C, strain mso1, stronger effect = lower value 1 | locus YOR001W, strain rrp6, stronger effect = lower value 1 | locus YOR070C, strain gyp1, stronger effect = lower value 1.01 | locus YOR080W, strain dia2, stronger effect = lower value 1.01 | locus YOR083W, strain WHI5, stronger effect = lower value 1 | locus YOR106W, strain vam3, stronger effect = lower value 1.03 | locus YOR231W, strain MKK1, stronger effect = lower value 1.01 | locus YOR265W, strain rbl2, stronger effect = lower value 0.996 | locus YOR270C, strain vph1, stronger effect = lower value 1.06 | locus YOR290C, strain snf2, stronger effect = lower value 1 | locus YPL051W, strain arl3, stronger effect = lower value 1.01 | locus YPL078C, strain atp4, stronger effect = lower value 0.996 | locus YPL106C, strain sse1, stronger effect = lower value 0.996 | locus YPL240C, strain hsp82, stronger effect = lower value 1 | locus YPL256C, strain CLN2, stronger effect = lower value 1.02

O=[N+]([O-])c1ccc(SC2=NCCN2)c(Cl)c1
inactive: locus YAL013W, strain DEP1, stronger effect = lower value 0.994 | locus YBR229C, strain ROT2, stronger effect = lower value 1 | locus YDL101C, strain DUN1, stronger effect = lower value 0.987 | locus YDR150W, strain NUM1, stronger effect = lower value 0.985 | locus YEL061C, strain CIN8, stronger effect = lower value 0.978 | locus YGR078C, strain PAC10, stronger effect = lower value 0.987 | [1] 1.03 | locus YHR087W, strain rtc3, stronger effect = lower value 1.01 | [2] 0.98 | locus YJR043C, strain POL32, stronger effect = lower value 0.964 | locus YJR075W, strain HOC1, stronger effect = lower value 0.952 | locus YKL190W, strain CNB1, stronger effect = lower value 0.994 | locus YLR039C, strain RIC1, stronger effect = lower value 1 | locus YLR058C, strain SHM2 (second series), stronger effect = lower value 0.992 | locus YLR085C, strain ARP6, stronger effect = lower value 0.965 | locus YLR262C, strain YPT6, stronger effect = lower value 1 | locus YML094W, strain GIM5, stronger effect = lower value 0.972 | locus YMR219W, strain ESC1, stronger effect = lower value 0.977 | locus YMR263W, strain SAP30, stronger effect = lower value 1.01 | locus YNL153C, strain GIM3, stronger effect = lower value 1.02 | locus YNL298W, strain CLA4 (second series), stronger effect = lower value 1.03 | locus YNL322C, strain KRE1, stronger effect = lower value 0.984 | locus YNR030W, strain Alg12, stronger effect = lower value 0.995 | locus YOL006C, strain TOP1, stronger effect = lower value 1 | locus YPL055C, strain LGE1, stronger effect = lower value 1.03 | locus YPL241C, strain CIN2, stronger effect = lower value 0.985 | locus YPR135W, strain CTF4, stronger effect = lower value 1.09
